Laboratory results published in PubChem BioAssay.

test: changes in parasitized red cell lysis, either direction – P. falciparum Indochina, OD700, 3 h, PSAC antagonist project, primary screen (AID 1156); details: P. falciparum-infected erythrocytes, osmotic lysis, higher = more signal, called active from +8 up or from −8 down

z-score, inactive:
CC(=O)OC[C@H]1O[C@@H](ON=C(C)C)[C@H](OC(C)=O)[C@@H](OC(C)=O)[C@@H]1OC(C)=O 0.638
CC(C)=CCCC(C)=CCON=C1[C@H]2CCn3c(=O)n(-c4ccccc4)c(=O)n3[C@H]2[C@H](O)[C@@H]2O[C@H]12 2.07
COC(=O)CC=C[C@@H](C)[C@@H](C=NOC[C@@H](C)[C@H](OCc1ccccc1)C(C)C)OC -0.728
CCOC(=O)CCN1C(=O)[C@H]2[C@H]3[C@H](O)[C@H](O)CC(=NO[C@@H]4O[C@H](CO)[C@@H](O)[C@H](O)[C@H]4O)[C@@H]3CC[C@H]2C1=O 1.31
COC(=O)[C@H](C)NC(=O)CCC1CC(OC(=O)NCc2ccc3c(c2)OCO3)CC2(CCCC(COC(=O)NCCc3ccc(Cl)cc3)O2)O1 (stereo partly specified) 1.29
CC(CCN1CCCc2nc(C)c(C)cc21)=NOC[C@@H](O)COCc1ccco1 0.453
CC(CCN1CCCCc2nc(C)c(C)cc21)=NO[C@@H](C)c1cc(-c2c(C)cc(C)cc2C)no1 1.54
C[C@H]1CC[C@@H](C(=O)O)N[C@@H]1c1ccc(C#Cc2ccccc2)cc1 0.26
COc1ccc(O[C@H]2C=C[C@@H](c3ccccc3)O[C@@H]2COC(=O)NCc2cccc3ccccc23)cc1 -0.119
CC(C)CON=C1C[C@@H](O)[C@@H](O)[C@@H]2[C@@H]3C(=O)N(C(C)(C)C)C(=O)[C@@H]3CC[C@@H]12 0.695
CC(C)CON=C1[C@H]2CCn3c(=O)n(C)c(=O)n3[C@H]2[C@H](O)[C@@H]2O[C@H]12 -0.607
CCOC(=O)CCN1C(=O)[C@H]2[C@H]3[C@H](O)[C@H](O)CC(=O)[C@@H]3CC[C@H]2C1=O -0.737
CC1(C)O[C@H]2OC([C@H](O)CON3C(=O)c4ccccc4C3=O)[C@H](O)[C@H]2O1 (stereo partly specified) -0.356
COc1cccc([C@H](O)Cn2cc(-c3ccc(CON=C(C)C)cc3)nn2)c1 0.99
COCC#Cc1ccc([C@@H]2N[C@H](C(=O)O)CC[C@H]2C)cc1 -0.571
O=C1C[C@H](c2ccccc2)[C@H](c2ccc(Br)cc2)O1 -0.0291
CCCNC(=O)OC[C@H]1O[C@H](CCON=C[C@@H](NS(=O)(=O)c2ccc(C)cc2)[C@H](C)C=CCC(=O)OC)C=C[C@@H]1Oc1ccc(OC)cc1 0.518
CCOC(=O)[C@H](Cc1ccccc1)NC(=O)CCC1CC(OC(=O)NCCc2ccc(F)cc2)CC2(CCCC(COC(=O)NCCOc3ccccc3)O2)O1 (stereo partly specified) -0.619
C=CC[C@@H]1C=C[C@H](Oc2ccc(C)cc2)[C@@H](COC(=O)NCc2cccc3ccccc23)O1 -0.508
O=C1C2=CC[C@H]3C(=O)N(C[C@@H]4CCCO4)C(=O)[C@H]3[C@H]2[C@H](O)[C@@H]2O[C@H]12 -0.2
CSCC[C@@H]1NC(=O)CC=C[C@@H](C)COC(=O)[C@H](C)COC1=O -0.92
COC(=O)[C@H](Cc1ccccc1)NC(=O)[C@@H](C)CO 0.811
O=C1[C@H]2[C@H]3[C@H](O)[C@H](O)CC(=NOCc4ccccc4)[C@@H]3CC[C@H]2C(=O)N1c1cccc(Oc2ccccc2)c1 1.19
CC(C)C(=O)N[C@H]1CCCN1C(=O)C=Cc1ccccc1 0.632
CCN1C(=O)[C@H]2[C@H]3[C@H](O)[C@H](O)CC(=NOCC(C)C)[C@H]3CC[C@H]2C1=O -0.369
C#CCCCON=C1[C@H]2CCn3c(=O)n(Cc4cc5c(cc4Cl)OCO5)c(=O)n3[C@H]2[C@H](O)[C@@H]2O[C@H]12 0.579
COC(=O)[C@H](C)NC(=O)CCC1CC(OC(=O)NCc2cccc3ccccc23)CC2(CCCC(COC(=O)NCCOc3ccccc3)O2)O1 (stereo partly specified) -0.363
CO[C@H]1COC(=O)CC=C[C@@H](C)COC(=O)[C@H]2CCCN2C(=O)CC=C[C@H]1C -0.521
O=C1C[C@@H](O)[C@@H](O)[C@@H]2[C@@H]3C(=O)N(C4CCCCC4)C(=O)[C@@H]3CC[C@@H]12 0.265
CN1CCc2nc(-c3ccccc3)c(-c3ccccc3)cc2C1 0.406
CC(CCC(=O)OC[C@H]1O[C@H](C#Cc2ccccc2)C=C[C@@H]1Oc1ccc(C)cc1)=NOC(C)CN1CCCCc2nc(C)c(C)cc21 (stereo partly specified) 0.983
CO[C@@H]1C=CCC(=O)N[C@@H](C)C(=O)OC[C@@H](OC)[C@H](C)C=CCC(=O)OC[C@H]1C 0.442
CO[C@@H]1[C@H](O)CO[C@H]1C=Cc1ccccc1 0.837
CO[C@H]1COC(=O)[C@H](CCSC)NC(=O)CC=C[C@@H](C)[C@H](OC)COC(=O)[C@@H](OCc2ccccc2)C=C[C@@H]1C 1.17
COc1ccc(OC[C@H]2CN3[C@@H](CC[C@@H](C)[C@@H]3c3ccc(Br)cc3)C(=O)O2)cc1 0.345
COc1ccc(O[C@H]2C=C[C@@H](c3ccccc3)O[C@@H]2CO)cc1 -0.0071
